PubChem BioAssay (EPA / NIEHS)
Where “and” joins values, the source holds several entries; their conditions need not be identical. Identical values can stand only once. Calls of active or inactive are those of the source. How the source made its calls: active means hit-call score of the fitted dose curve at least 0.9, where 1 is the maximum; inactive means score below 0.9.

Read-out: Interleukin-1 alpha (IL1a), IL1A (gene 3552)
Assay: BSK_KF3CT_IL1a: BioMAP Diversity Plus: KF3CT Assay for Interleukin-1 alpha (IL1a) Biomarker Activity (AID 2283070)
Conditions: primary human keratinocytes with fibroblasts; actives raise or lower the signal
Method: BSK_KF3CT is a cell-based, multiplexed-readout assay that uses keratinocytes and foreskin fibroblasts, a human skin primary cell co-culture, with measurements taken at 24 hours after chemical dosing in a 96-well plate.BSK_KF3CT_IL1a is an assay component measured in the BSK_KF3CT assay. It measures IL-1a antibody related to regulation of gene expression using ELISA technology.Data from the assay component BSK_KF3CT_IL1a was analyzed into 1 assay endpoint. This assay endpoint, BSK_KF3CT_IL1a, was analyzed with bidirectional fitting relative to DMSO as the negative control and baseline of activity. Using a type of binding reporter, gain or loss-of-signal activity can be used to understand changes in the signaling as they relate to the gene IL1A. Furthermore, this assay endpoint can be referred to as a primary readout, because this assay has produced multiple assay endpoints where this one serves a signaling function. To generalize the intended target to other relatable targets, this assay endpoint is annotated to the cytokine intended target family, where the subfamily is interleukins.
The levels of cell surface (or secreted, indicated by the prefix "s") biomarker endpoints were measured by ELISA. Overt cytotoxicity to cells in confluent adherent cultures (all systems other than the BT system) was assessed by measuring total protein levels using sulforhodamine B (SRB) staining in parallel cultures at the time of biomarker measurements, indicated as SRB endpoints. For proliferation assays for adherent cell types, individual cell types are cultured at sub-confluence and relative cell numbers quantified by SRB staining at time points optimized for each system (48 h: 3C and CASM3C systems; 72 h: BT and HDF3CGF systems; 96 h: SAg system). SRB was performed by staining cells with 0.1% SRB after fixation with 10% TCA and reading wells at 560 nm.Viability and proliferation of PBMC (T cells) was quantified by Alamar Blue reduction for the SAg and BT systems. For PBMC viability (referred to as PBMC Cytotoxicity within the assay endpoint names), cells were plated (75,000/well in a 96-well plate) and then chemical samples added for 1 h before addition of activators, SEB and TSST-1 (20 ng/mL final concentration each). Cells were incubated for 90 h. Then, Alamar Blue (20 uL/well) (Invitrogen, Cat DAL1100) was added for 6 h, and the plates were read with a fluorescence microplate reader at 546/580 nm (excitation/emission). For PBMC proliferation, cells were plated and activated as above but incubated for only 16 h prior to addition of Alamar Blue. Plates were read after 6 h.

| Compound | outcome | AC50 |
| --- | --- | --- |
| ClC(Cl)c1ccccc1 | inactive | – |
| ClC1=C(Cl)C2(Cl)C3C(Cl)C(Cl)CC3C1(Cl)C2(Cl)Cl (stereo not given) | – | 20 µM (active) |
| CCOP(=S)(S)OCC | inactive | – |
| COP(=O)(CCC(=O)NCO)OC | inactive | – |
| Cc1cccc(N)c1 | inactive | – |
| Cc1ccc([N+](=O)[O-])cc1C | inactive | – |
| COP(N)(=S)OC | inactive | – |
| O=C(O)C(F)(F)OC(F)(F)C(F)(F)OC(F)(F)C(=O)O | inactive | – |
| COP(=O)(O)OC | inactive | – |
| CCCCC(CC)COP(=O)(Oc1ccccc1)Oc1ccccc1 (stereo not given) | – | 5.46 µM (active) |
| CC(Cl)CN(C)C (stereo not given) | inactive | – |
| CCCN(CCC)c1c([N+](=O)[O-])cc(C(C)C)cc1[N+](=O)[O-] | inactive | – |
| COC(=O)C(F)(F)C(F)(F)OC(F)(C(F)(F)F)C(F)(F)OC(F)=C(F)F (stereo not given) | inactive | – |
| OCC(F)(F)OC(F)(F)C(F)(F)OC(F)(F)C(F)(F)OC(F)(F)F | – | 41.4 µM (active) and 44.4 µM (active) |
| CCOP(=S)(NC(C)C)Oc1ccccc1C(=O)OC(C)C (stereo not given) | inactive | – |
| CCOP(=S)(OCC)SCSc1ccc(Cl)cc1 | – | 3.12 µM (active) |
| Cc1ccc2c(c1N)C(=O)c1ccccc1C2=O | inactive | – |
| O=P(Oc1ccccc1)(Oc1ccccc1)Oc1ccccc1 | inactive | – |
| c1ccc2c(c1)Nc1ccccc1S2 | inactive | – |
| O=C(O)C(F)(OC(F)(F)C(F)(F)C(F)(F)F)C(F)(F)F (stereo not given) | inactive | – |

| Compound | outcome | AC50 |
| --- | --- | --- |
| NC(=O)C(F)(F)C(F)(F)F | inactive | – |
| Nc1ccc([N+](=O)[O-])cc1Cl | inactive | – |
| CCCCCCCc1ccc(O)cc1 | – | 30.4 µM (active) |
| COCCOCCO | inactive | – |
| OCC(F)(F)OC(F)(F)C(F)(F)OC(F)(F)CO | inactive | – |
| Nc1ccc2ccccc2c1 | inactive | – |
| C=CC(=O)OCC(F)(F)C(F)F | inactive | – |
| CCOP(=S)(Oc1ccc([N+](=O)[O-])cc1)c1ccccc1 (stereo not given) | inactive | – |
| Cc1c([N+](=O)[O-])cc2c(c1[N+](=O)[O-])C(C)(C)CC2(C)C | inactive | – |
| CC(C)Nc1ccc(Nc2ccccc2)cc1 | – | 24.4 µM (active) |
| CC(O)C(F)(F)C(F)(F)F (stereo not given) | inactive | – |
| O=P1(N(CCCl)CCCl)NCCCO1 (stereo not given) | inactive | – |
| CCN(CC)c1ccccc1 | inactive | – |
| c1cc2c3c(cccc3c1)CC2 | inactive | – |
| CC(Cc1ccc(OCC(=O)O)cc1)NCC(O)c1csc(C(F)(F)F)n1 (stereo not given) | inactive | – |
| c1ccc2c(c1)sc1ccccc12 | inactive | – |
| CCOC(=O)c1ccccc1C(=O)OCC | inactive | – |
| CC(C)(C)c1ccc(O)cc1 | inactive | – |
| CCOP(=S)(OCC)SCS(=O)(=O)CC | inactive | – |
| O=[N+]([O-])c1ccc(Cl)c(Cl)c1 | inactive | – |
